Screening results from PubChem BioAssay.
ANO1 activ – activates or potentiates the mouse TMEM16A chloride channel; HEK293 TMEM16A/YFP-H148Q/I152L, iodide quench fluorescence; active compounds read low; Q8BHY3; hit rate 0.3% among 340,000; B-score at 10 µM;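 active = fluorescence-ratio B-score plate-corrected deviation score at least 3 library SD below zero, with starting fluorescence score within 5 deviations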;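 also: channel opened by trigger with iodide after compound preincubation; score built on the fluorescence ratio of max minus min over baseline; more negative score means more quench and so TMEM16A activation or potentiation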
CHT inh – inhibits the human high affinity choline transporter. CHT-expressing cells, membrane potential dye, choline response; active compounds read low. hit rate 0.86% among 310,000. B-score at 10 µM. Q9GZV3;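 active = B-score over 3 SD under the library average, and starting fluorescence ratio not unusually high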;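 also: choline stimulus applied at its EC90 after an EC20 pre-addition; B-score computed on integrated fluorescence ratio after choline addition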
HDAC3 inhib – human HDAC3 inhibition | recombinant HDAC3, fluorogenic peptide/trypsin coupled, fluorescence | inhibition, % at 8.3 µM | AID 2718 | hit rate 0.15% among 320,000; in the data active = inhibition above about 26%, passing the limit was not always enough
Target sequence (O15379 whole entry, looked up): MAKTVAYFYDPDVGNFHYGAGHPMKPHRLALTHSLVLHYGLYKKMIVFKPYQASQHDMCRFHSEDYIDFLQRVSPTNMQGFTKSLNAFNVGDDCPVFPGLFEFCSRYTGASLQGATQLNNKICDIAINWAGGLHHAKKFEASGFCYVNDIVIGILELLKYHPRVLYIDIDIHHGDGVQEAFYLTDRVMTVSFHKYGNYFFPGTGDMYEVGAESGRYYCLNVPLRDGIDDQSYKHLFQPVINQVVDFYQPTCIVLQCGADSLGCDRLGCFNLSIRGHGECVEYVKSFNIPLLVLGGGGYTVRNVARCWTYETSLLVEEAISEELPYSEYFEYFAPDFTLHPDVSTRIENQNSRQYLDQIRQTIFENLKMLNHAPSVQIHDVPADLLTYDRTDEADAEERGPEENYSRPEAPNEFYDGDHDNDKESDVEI
TMEM16A inh – blocks the mouse calcium-activated chloride channel TMEM16A. Q8BHY3. normalized B-score (activity score, 25-100; higher = stronger inhibition) at 10 µM. hit rate 1.2% among 310,000. AID 588511. HEK293 TMEM16A/YFP iodide influx fluorescence, ionomycin;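 active = ratio plate-corrected score three or more library SD toward inhibition, starting fluorescence score within five deviations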;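 also: score derived from kinetic fluorescence span divided by baseline fluorescence per well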
CHT PAM – human CHT allosteric activation; CHT-expressing cells, membrane potential dye, choline EC20; active compounds read high; LV-AA mutant CHT in HEK293 cells; hit rate 0.49% among 310,000; Q9GZV3; AID 488977; B-score at 10 µM;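 active = initial fluorescence not abnormally high and integrated response B-score, plate-corrected, over 3 SD above library mean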
PHOSPHO1 inh – PHOSPHO1 (human) inhibition; Q8TCT1; recombinant PHOSPHO1, absorbance phosphatase assay; inhibition, % at 13.3 µM; hit rate 1.1% among 290,000; in the data active = inhibition above about 60%
Starred values were filed as active, the others as inactive; i = inactive; / = no result given. Rows were chosen to be rich in hits. Some 3.2% of all compounds tested hit in one or more screens of this group.

SMILES | ANO1 activ | CHT inh | HDAC3 inhib | TMEM16A inh | CHT PAM | PHOSPHO1 inh
CCOC(=O)c1cnn2c(C(F)F)cc(C3CC3)nc12 | i | i | 3 | i | i | -10
Cc1cc(SC(C)C(=O)Nc2ncc(Cl)cc2Cl)nc2ccccc12 (stereo not drawn) | i | i | 4 | i | i | -11
COC(=O)c1ccc(COc2ncnc3ccccc23)o1 | i | i | -1 | i | i | 32
CC(=O)C1=C(C)NC(SCC(=O)c2ccc(Cl)c(Cl)c2)=C(C#N)C1c1ccco1 (stereo not drawn) | i | i | 1 | i | i | 76*
N#CC1=C(N)Oc2c(ccc3ccccc23)C1c1cccs1 (stereo not drawn) | / | i | -2 | i | i | 93*
COCCNC(=O)/C(C#N)=C/c1c(N2CCCCCC2)nc2c(C)cccn2c1=O | i | i | -4 | i | i | 16
CCc1nnc(NC(=O)CSc2nnc(-c3c[nH]c4ccccc34)n2CCOC)s1 | i | i | -2 | i | i | 60*
COc1ccccc1N1CCN(C(=O)C2CCCN(S(=O)(=O)c3ccc4c(c3)CCCN4C(C)=O)C2)CC1 (stereo not drawn) | i | i | -3 | 25* | i | 20
COCCNC(=S)N(CCO)Cc1cc2cc3c(cc2[nH]c1=O)OCCO3 | i | i | 32* | i | i | -6
CCCCCn1c(CN2CCN(C(=O)OCC)CC2)nc2c1c(=O)n(C)c(=O)n2C | i | i | 4 | i | i | /
C[C@@H]1CN([C@H](C)CO)C(=O)c2cc(NC(=O)Nc3ccc(C(F)(F)F)cc3)ccc2O[C@H]1CN(C)C(=O)Nc1ccc(F)cc1 | i | / | / | / | / | /
COc1ccccc1N1CCN(C(=O)COc2ccc(Cl)cc2Br)CC1 | i | i | 7 | i | i | 1
O=C1c2cccc3cccc(c23)C(=O)N1CCCSc1ncn[nH]1 | i | i | -4 | i | i | 4
O=C(Nc1ccc(S(=O)(=O)Nc2ccccc2)cc1)C1COc2ccccc2O1 (stereo not drawn) | i | i | 13 | i | i | 4
CC(C)OC(=O)c1ccc(OC(=O)c2cccnc2)cc1 | i | i | 47* | i | i | -11
CCc1cc2c(SCC(=O)N(CC)c3c(N)n(Cc4ccccc4)c(=O)[nH]c3=O)ncnc2s1 | i | i | 0 | i | i | 68*
O=S(=O)(/N=C(/Sc1ccccc1)c1ccccc1)c1ccccc1 | i | i | -1 | i | i | 100*
Cc1ccc2cc(CCNS(=O)(=O)c3ccc(Cl)cc3)c(=O)[nH]c2c1C | i | i | 2 | i | i | 12
CCCCNC(=O)Cn1cnc([N+](=O)[O-])n1 | i | i | 0 | i | i | 50
CC(NC(=O)c1ccc(S(C)(=O)=O)cc1)c1cccc2ccccc12 (stereo not drawn) | i | i | 1 | i | i | 24
O=Cc1nccc2ccccc12 | -6.5* | / | / | / | / | /
COc1ccc(OCCSc2nnc(CC(=O)Nc3cccc(Cl)c3Cl)n2C)cc1 | i | i | 4 | i | i | 56
CC(C(=O)N1CCOCC1)c1ccccc1 (stereo not drawn) | i | / | 0 | / | / | /
Cc1cccc(CC(C)NC(=O)c2cc(COc3ccc(F)cc3F)on2)n1 (stereo not drawn) | i | i | -4 | i | i | 32
COc1cc(/C=N/n2c(=S)[nH]nc(C)c2=O)cc([N+](=O)[O-])c1O | i | i | 4 | i | i | 64*
SMILES | ANO1 activ | CHT inh | HDAC3 inhib | TMEM16A inh | CHT PAM | PHOSPHO1 inh
CCOC(=O)CNS(=O)(=O)CCN1C(=O)c2ccccc2C1=O | i | i | -2 | i | i | 19
CC(C)(C)c1ccc(C(=O)CCCSC2=C(C#N)C(c3ccco3)C3=C(CCCC3=O)N2)cc1 (stereo not drawn) | i | i | 6 | i | i | 71*
c1ccc2c(c1)oc1c(NCCCn3ccnc3)ncnc12 | i | i | -4 | i | i | 72*
Oc1ccccc1-c1nc(NCc2ccccc2)c2ccccc2n1 | i | i | 12 | i | i | 16
c1cn2cc(CN3CCOCC3)nc2s1 | i | i | -1 | 25* | i | 1
O=c1cc(-c2ccc(O)cc2)oc2ccccc12 | i | i | -3 | i | i | 11
O=C1CSC(=S)N1c1cccnc1 | i | i | / | i | i | 98*
CN1CCN(C(=S)c2ccc(Br)cc2)CC1 | i | i | 9 | i | i | 61*
C=CCNC(=O)C1CC(=O)N(c2ccc(Br)cc2)C1 (stereo not drawn) | i | i | -20 | i | i | 17
CCC(=O)Nc1cc(SCCO)cc([N+](=O)[O-])c1 | i | i | 2 | 100* | i | 24
CCCNc1nc2c(c(=O)[nH]c(=O)n2C)n1Cc1cccc(Br)c1 | -5.8* | i | 6 | i | i | 3
COCCN(C(=O)CNC(=O)c1ccco1)C(C(=O)NC1CCCC1)c1ccc(F)cc1 (stereo not drawn) | i | i | -2 | i | i | 0
COc1ccc(CCN2C(=O)NC(NS(=O)(=O)c3ccc(NC(C)=O)cc3)(C(F)(F)F)C2=O)cc1OC (stereo not drawn) | i | i | -2 | i | i | 64*
CCOC(=O)c1ccc(NC(=O)NS(=O)(=O)c2ccc(C)cc2)cc1 | i | i | 13 | i | i | 18
COc1ccc(OC)c2sc(N(CCN(C)C)C(=O)/C=C/c3cccs3)nc12 | -32* | i | -3 | i | i | 1
COc1ccc(-c2cc(N)n(S(=O)(=O)c3c(F)c(F)c(F)c(F)c3F)n2)cc1OC | i | -7.7* | -2 | 100* | i | 21
COc1ccccc1N(CC(=O)NCCSCc1ccccc1)S(C)(=O)=O | i | i | -1 | i | i | 16
O=C(Cc1ccc(Br)cc1)c1ccc(O)cc1O | i | -6.7* | 9 | i | i | 25
Cc1cccc(NC(=S)NNC(=O)c2csc(C)c2)c1 | i | i | -3 | i | i | 4
